This is a sample that favours compounds with a hit; in the whole collection about 2.5% have one here.
G6PDH counter: counter-screen for G6PDH assay hits: L. mesenteroides G6PDH inhibition. AID 1020. inhibition, % at 5 µM. Purified L. mesenteroides G6PDH, diaphorase/resazurin coupled fluorescence, 45 min. actives 0.12% (n = 200,000); in the data active means inhibition above about 50%
SUMO HTRF inh: SUMOylation inhibition. P63279. HTRF SUMOylation assay, SAE1/SAE2 + UBC9, in vitro. inhibition, % at 35 µM. actives 0.36% (n = 290,000); in the data active means inhibition above about 50%, passing the limit was not always enough
Target sequence (P63279 whole entry, looked up): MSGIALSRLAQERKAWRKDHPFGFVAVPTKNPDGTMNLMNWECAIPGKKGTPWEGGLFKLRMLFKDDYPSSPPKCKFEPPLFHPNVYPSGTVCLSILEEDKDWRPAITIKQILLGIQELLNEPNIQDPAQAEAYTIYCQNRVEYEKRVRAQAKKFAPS
M18AAP inhibitor: blocks P. falciparum M18 aspartyl aminopeptidase; AID 1822; recombinant PfM18AAP, H-Glu-NHMec fluorogenic cleavage; inhibition, % at 7.35 µM; actives 1.2% (n = 290,000);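 active means inhibition above the campaign mean inhibition over all tested compounds plus 3 SD, cut at about 28% in these data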;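 further: 0% = plate median of test compound wells and 100% = 2 mM ZnCl2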
HDAC3 inh: human HDAC3 inhibition | inhibition, % at 8.3 µM | AID 2718 | actives 0.15% (n = 320,000) | recombinant HDAC3, fluorogenic peptide/trypsin coupled, fluorescence; in the data active means inhibition above about 26%, passing the limit was not always enough
Target sequence (O15379 whole entry, looked up): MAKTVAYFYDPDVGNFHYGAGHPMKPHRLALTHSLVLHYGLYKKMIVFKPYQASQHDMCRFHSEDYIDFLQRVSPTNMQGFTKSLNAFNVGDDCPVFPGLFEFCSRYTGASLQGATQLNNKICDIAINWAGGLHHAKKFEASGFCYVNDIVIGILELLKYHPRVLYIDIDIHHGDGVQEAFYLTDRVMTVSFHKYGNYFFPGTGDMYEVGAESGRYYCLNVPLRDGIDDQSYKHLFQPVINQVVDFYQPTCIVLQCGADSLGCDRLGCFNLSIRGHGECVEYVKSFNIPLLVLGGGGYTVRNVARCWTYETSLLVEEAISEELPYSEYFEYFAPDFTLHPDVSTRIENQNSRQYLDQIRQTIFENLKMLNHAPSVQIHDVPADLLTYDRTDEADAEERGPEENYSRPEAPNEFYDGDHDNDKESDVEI
p97 ATPase inh: inhibitors of human p97 ATPase. P55072. recombinant p97 ATPase, Kinase-Glo ATP luminescence, 3 h. AID 1481. actives 0.42% (n = 220,000). inhibition, % at 8 µM; in the data active means inhibition above about 15%;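 further: 0% = DMSO vehicle and 100% = wells lacking enzyme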
PHOSPHO1 inh: PHOSPHO1 (human) inhibition; Q8TCT1; recombinant PHOSPHO1, absorbance phosphatase assay; inhibition, % at 13.3 µM; actives 1.1% (n = 290,000); AID 1565; in the data active means inhibition above about 60%
Active calls of the source: *; u = inconclusive; x = no result given; ! = a repeat was not active.

SMILES	G6PDH counter	SUMO HTRF inh	M18AAP inhibitor	HDAC3 inh	p97 ATPase inh	PHOSPHO1 inh
Oc1ccc(F)c2cccnc12	65*	18	-6	7	-1	6
C=CCC[C@H](Cc1ccc(F)cc1)C(=O)OC[C@@H](Cc1c[nH]c2ccccc12)NC(=O)[C@@H](CC=C)CC(=O)NCCO	x	x	x	6	x	x
COCCn1c(SCC(=O)NC(=O)NC2CCCC2)nc2ccccc2c1=O	x	x	x	1	x	x
c1ccc2oc(-c3[nH]ncc3CN(Cc3ccncc3)CC3CCCO3)cc2c1 (configuration not stated)	6	4	5	3	-2	60*
O=C(CSc1nnc(-c2ccc(S(=O)(=O)N3CCCC3)cc2)n1CC1CCCO1)NC1CC1 (configuration not stated)	-7	-6	-5	-2	6	84*
O=C1CSC(=S)N1c1cccc(F)c1	x	8	6	1	x	34
CC1=C(C(=O)OCc2ccccc2)C(c2ccccc2[N+](=O)[O-])NC(=O)N1C (configuration not stated)	x	10	9	-1	x	x
COc1ccc(NC(=S)NNC(=O)CNc2ccc(Cl)cc2)cc1	1	-45	21	18	5	-6
Cc1cc(C)n2nc(C)c(Br)c2n1	0	19	-1	0	-6	12
CC(=O)c1cccc(NC(=S)Nc2cccc3ccccc23)c1	x	95	-9	1	x	11
Oc1ccc(CN2CCCCC2)c2cccnc12	50*	-11	10	-5	-6	15
COc1ccc(NCc2nnc(SCC(=O)c3ccc(OC)cc3)o2)cc1	-4	9	21	41*	4	57
COc1cc(NC(=O)c2cc3nc(C4CC4)cc(C(F)(F)F)n3n2)c(OC)cc1Cl	5	26	-3	0	2	60*
COc1ccc(OC)c(CN2CCN(CC(=O)Nc3ccccc3C(=O)NC3CC3)CC2)c1	x	x	x	-2	x	x
CCOC(=O)N1CCC(=C2c3ccc(Cl)cc3CCc3cccnc32)CC1	13	-25	3	u	-3	74*!
COc1cc2c(cc1OC)CN(C(=O)CSc1ccccc1C)CC2	x	x	x	-4	x	x
CCc1nnc(NC(=O)CSc2nnc(Cc3ccccc3)o2)s1	2	23	25	x	4	-64
c1csc(-c2nn3c(Cn4cnc5ccccc54)nnc3s2)c1	-9	-1	3	-1	1	83*
CC(C)COC(=O)N1CCN(S(=O)(=O)c2ccc3c(c2)CCC3)CC1	x	x	x	4	x	x
CCOc1ccc(CCNC(=O)CS(=O)(=O)Cc2nc(-c3ccc(OC)cc3)oc2C)cc1	x	21	-9	2	x	64*
O=C(NNC(=O)c1cc2cc(Br)ccc2oc1=O)c1ccc(O)cc1	-1	3	10	5	15*	-3
CSc1nncc(/C(C)=N\Nc2ccccc2C)n1	-3	24	0	7	1	95*
CCn1c(SCc2nc3ccccc3c(=O)[nH]2)nnc1C(C)NC(=O)c1ccccc1 (configuration not stated)	5	8	-10	3	7	-1
NC(=O)[C@H](Cc1cc2ccccc2s1)NC(=O)[C@@H]1CC2(CC(c3cccc(NC(=O)[C@@H]4CCC(=O)N4)c3)=NO2)CN1C(=O)/C=C/Sc1ccccc1 (some centres not stated)	14	-2	-5	18	17*	8
O=C(CSc1nnc(Nc2ccccc2)s1)NCC1CCCO1 (configuration not stated)	x	x	x	-4	x	x
SMILES	G6PDH counter	SUMO HTRF inh	M18AAP inhibitor	HDAC3 inh	p97 ATPase inh	PHOSPHO1 inh
COc1ccc(CC(=O)N/N=C/c2cccn2-c2ccc([N+](=O)[O-])cc2)cc1OC	-4	10	2	u	5	4
CC(C)NC(=O)CN(Cc1ccc(F)cc1)C(=O)CCC(=O)Nc1ccccn1	x	-2	-3	0	x	6
Cc1cc2nc(C)c(=O)n(C)c2cc1C	2	30	-2	-7	2	-10
O=c1[nH][nH]c(=S)n1C1CCCCC1	x	11	58*	32*	-2	44
COc1cccc(OCc2nnc(SCC(=O)NCc3ccco3)n2CCc2ccccc2)c1	3	14	10	11	0	62*
CC1CN(S(=O)(=O)c2ccc(C(=O)N(C)C3CCCCC3)cc2)CC(C)O1 (configuration not stated)	x	x	x	1	x	x
CCc1ccc(/C=C/C(=O)c2cc(Br)ccc(=O)c2O)cc1	3	15	60*	-4	4	8
Cc1ccccc1C(=O)N1CCN=C1SCc1ccc([N+](=O)[O-])cc1	14	-2	8	x	0	68*
COc1ccc(C(=O)/C=C2\Sc3ccccc3N2C)cc1	8	8	19	-6	-6	15
Cc1nn(Cc2n[nH]c(=S)n2Cc2ccccc2)c(C)c1Cl	10	9	10	-9	4	99*
C[C@@]12CC(=O)NC1N(C(=O)c1cccc(C(F)(F)F)c1)C(c1ccccc1OC(=O)c1cccc(C(F)(F)F)c1)C2 (some centres not stated)	5	-24	-4	42*	-2	4
COc1ccc(OC)c(Nc2nc(-c3sc(N)nc3C)cs2)c1	-62	0	17	0	10	53
CC(C)C(=O)NC(c1cccs1)c1cc([N+](=O)[O-])c2cccnc2c1O (configuration not stated)	13	4	7	0	3	4
CC(=O)c1ccccc1C(=O)N1CCC(n2nccc2NC(=O)C2CC2)CC1	x	0	0	6	x	66*
CCc1nnc(NCC(=O)N2CCc3ccccc32)s1	7	-4	2	0	6	69*
O=C(NCc1ccco1)c1cccnc1-c1nc2ccccc2s1	-12	12	31*	7	1	21
COc1ccc(-c2csc(NC(=O)C3=COCCO3)n2)c(OC)c1	x	x	x	2	x	x
COc1ccc(S(=O)(=O)Nc2cccc(S(=O)(=O)N3CCCC3)c2)cc1OC	x	x	x	-2	x	x
O=C(NNc1cc(N2CCOCC2)nc(N2CCOCC2)n1)c1ccc(Cl)cc1Cl	15	86*	6	5	5	4
Cc1ccc(-n2c(C)cc(/C([O-])=C(/C(=S)Nc3ccc(F)c(Cl)c3)[n+]3ccccc3)c2C)cc1	7	10	9	2	4	84*
N#Cc1sc2nc3c(c(-c4ccco4)c2c1N)CCCC3	8	42	1	0	6	81*
Cc1ccc(CNC(=O)CCS(=O)(=O)c2ccc3c(c2)CC(C)N3C(=O)C2CC2)cc1 (configuration not stated)	x	12	2	u	x	-8
